# Reference: PubChem BioAssay AID2113 (National Center for Advancing Translational Sciences (NCATS), 2009)
# Inconclusive results are not listed. Where a call stands in place of a potency, no number is given. Active and inactive are the calls of the source. The call rests on the fitted dose curve; in most records, active means well fitted curve in either direction with a large enough effect; inconclusive means small, poorly fitted or top-dose-only effect; inactive means no such curve, though single readings can be large or run the other way.
# Molecular target: Lysosomal alpha-glucosidase (Homo sapiens) (UniProt P10253)
# Assay: Confirmation of Inhibitors and Activators of Human alpha-Glucosidase From Spleen Homogenate;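 on potency: fluorescence of 4-methylumbelliferone released from a fluorogenic glucopyranoside substrate at pH 5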
# Conditions: alpha-glucosidase enzyme activity; series mostly up to 60.5 µM
# Summary of the method: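 Compounds titrated against spleen-homogenate alpha-glucosidase, pH 5.0, 1 mM 4-MU-glucoside substrate, 37 C for 40 min. Fluorescence after pH 10 stop, normalised to no-enzyme and enzyme controls; Hill-equation AC50.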
# Potency means the concentration at half of the fitted maximal effect.
row,Compound,Potency
1,CC(=O)Oc1ccc2cc(-c3nc(-c4ccccc4)c(C)s3)c(=O)oc2c1,inactive
2,COc1ccc(CCn2c(N)cc(=O)[nH]c2=S)cc1OC,inactive
3,O=c1oc2ccc3ccccc3c2cc1-c1nc2c(s1)CCc1ccccc1-2,inactive
4,Cn1c2c(c(=O)n(C)c1=O)CN(CC1CCCO1)CN2 (configuration not stated),inactive
5,COc1ccc2cc(C#N)c(=O)oc2c1,inactive
6,Cc1ccc(-c2cc(C(=O)N/N=C/c3c(C)nn(-c4ccccc4)c3C)n[nH]2)s1,inactive
7,C=CCCCCCCCCCCCc1ccco1,inactive
8,O=C(Nc1ccc(OCC(=O)N2CCN(S(=O)(=O)c3ccccc3)CC2)cc1)c1ccco1,inactive
9,CCCN1CNc2c(c(=O)[nH]c(=S)n2CCc2ccc(C)cc2C)C1,39.8 µM (active)
10,CCCN1CNc2c(c(=O)[nH]c(=S)n2CCc2c(Cl)cccc2Cl)C1,35.5 µM (active)
11,Cc1ccc(S(=O)(=O)N2CCN(C(=O)N(c3ccccc3)c3ccccc3)CC2)cc1,inactive
12,O=S(=O)(c1ccc2nc(-c3ccco3)c(-c3ccco3)nc2c1)N1CCOCC1,inactive
13,CC(=O)c1ccc(N2CCN(S(=O)(=O)c3ccc4c(c3)C(Cl)(Cl)C(=O)N4)CC2)cc1,32.6 µM [inhibitor] (active)
14,N#CCCN1CCN(S(=O)(=O)c2ccc(S(=O)(=O)N3CCOCC3)cc2)CC1,inactive
15,CCCc1cc(-c2nc(N)ncc2-c2ccc3c(c2)OCCCO3)c(O)cc1OC,inactive
16,Cc1c(Nc2c3ccccc3nc3ccccc23)c(=O)n(-c2ccccc2)n1C,inactive
17,O=C(Cn1c(=O)[nH]n(-c2ccccc2)c1=O)N1CCCc2ccccc21,inactive
